Test results reported in the supplement of paper PMC6555819.

What follows are sequences tested on RARa:RXR (NR concentration 270 nM, RXRa partner concentration 90 nM) (assay: PBM binding z-score (relative to random genomic background probes); higher = stronger binding; sequences stand for … in GC…GCGATTGACAGCGTAGAATGAAGG).
How it was run: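 Random background probes are the reference for binding z-scores. These scores derive from regression-normalized fluorescence on custom Agilent 4×180K protein-binding microarrays incubated 1 h with ligand-free nuclear receptor dimers. Binding was detected with antibodies against each partner (one per run).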

First: TATACAGGGTCAAAGGCCACAGTACGAATGTCGA
Second: GATACAGGGTCAGCTAGAGCCCAGAGTATGGAAA
The PBM binding z-score of the first is higher: 7.09 for the first, 2.74 for the second.

Going from TATACAGGGACAAAGGCCAGAGTACGAATGTCGA to TCGAGTAGGTTAGGGGCATTGAGAATGGCGTCGA, the PBM binding z-score falls from 0.273 to 0.211.

Compared with CCTCGGAGGACAGAAGGTCAGAGCTGTCCGCTTT, CGTCCAAGGTCATAGGAGGTCCGTGAAGACAGAT is higher in PBM binding z-score: 1.93 for the first, 4.68 for the second.

Compared with AGTCAAAGTCCACTAGGTAACGTAAGATTCAGCT, CCTTACGGGTCACGAGGTTATAGAACGACGAGCG is higher in PBM binding z-score: -0.205 for the first, 6.07 for the second.

Going from TGAATGAGGTTATAAGAACAGGGAACGTTGCAAA to CGAACTACGTCATTGACAGGACAGTGAATAGTAA, the PBM binding z-score falls from 1.32 to -0.22.

First: ATACCAAGGTGATCGTGAGGTGGTTGATACTAAC
Second: TCTAGTTGCTCACGGAGGTCACACACGACGGGTA
The PBM binding z-score of the first is lower: 0.474 for the first, 4.2 for the second.

Compared with CCTCGGGGGACAACAGGAGGTCAGAGCTGCCAGA, CTCGAAAGGTCGGTTGAGGTGAGTATTCGGATAA is lower in PBM binding z-score: 2.8 for the first, 2.04 for the second.

Going from TAGCCTAGGTCATATCGGGCCAGTATACGCTATA to AGAACGAGGGCACGCTGAGTTGTTAGCAGAGTAG, the PBM binding z-score falls from 1.92 to 0.724.

Going from ACAGACTGGTGATGAAGGTAACTCAGGCTATCAT to CTCGAAAGGTCGTGCTCAGGTGAGTCTACCAAAC, the PBM binding z-score rises from -0.424 to 3.94.

Compared with AGAACGAGGGCACGCTGAGTTGACAGCAGAGTAG, ACTAGCAAGCCAAGTTTGGGTCACTCAAACAAAG is lower in PBM binding z-score: 1.24 for the first, 0.968 for the second.

Going from CCTTACGGCTCAAGGTTATAGCACGGGTGGTACG to CCTATTAGTTGACCATAAGGGCTACCGAAGCTCG, the PBM binding z-score falls from 0.389 to 0.373.

Going from CGAACTAGGTCAAGGAAAGTGAATCTCCGCACGC to TGTCAAAGTTCAAAGGTAACGTAAGTATCCACAC, the PBM binding z-score rises from 1.62 to 6.45.

Compared with GCTGCTAGGTCAACTGATGGTCAGCCAAAGCTCG, CATGCAGGGTCAGCTAGGCCAGAGTAGGGACGGC is higher in PBM binding z-score: 2.93 for the first, 3.27 for the second.

First: TCATGTAGATCAACAGGAGGTTAAGAAAGATCGA
Second: TTACCAAGGAGAAAGGTCGTTGATGCACGCCTTG
The PBM binding z-score of the first is lower: 1.3 for the first, 2.12 for the second.

Compared with AGTTAAAGTTCATCTAGGTAACGTAAGATATGCT, CGAACTAGGTCATTGACAGGCCAGTGAATAGTAA is lower in PBM binding z-score: 3.23 for the first, 2.06 for the second.

Compared with GCTGCTAGGTCAACTGATGGTCAGGTAAAGCTCG, TCTAGCAGGCCAGAGGGTCACACAAGAGGTACGG is higher in PBM binding z-score: 3.15 for the first, 3.44 for the second.

Going from ATATGTCGGTTAGCTGGGGTCATTCAGACTAGGC to TCATATAGGTAATTCAGGTGAAAGTCGGCATCTA, the PBM binding z-score falls from 5.05 to 1.34.

Compared with CCTCGAAGGACAGAAGGTCAGAGCTGTCCGCTTT, TGAATGATGTTAAAGATCAGGGAACGTGGCGTCG is lower in PBM binding z-score: 1.83 for the first, -0.242 for the second.

Going from TCCTATAGGTAATACAGGTGAAAGTCGGCATCTA to ACTAGCAGGCCAAGTTGGGGTCACTCAAACAAAG, the PBM binding z-score rises from 0.537 to 5.79.

Going from CGTCCAAGGTCATAGGAGGGCAGTGAAGACAGAT to ATCTAAAGGTCGACGAGGTGAGTATACACCGTTT, the PBM binding z-score falls from 4.4 to 3.76.
